Screening results from PubChem.
Shown is part of a subset that was picked to be rich in hits.
L3MBTL1 inh: L3MBTL1 (human) inhibition | Q9Y468 | AlphaScreen L3MBTL1–H3K9me1 peptide binding | Potency, µM (highest dose often 57.1 µM), usual class: inhibitors | hit rate 0.66% among 230,000; note: nearly all actives have a fitted effect of over 60% in size
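AlphaScreen proximity signal between nickel-chelate acceptor and streptavidin donor beads (final 10 ug/mL) reports binding of 50 nM L3MBTL1 to 75 nM biotin-H3 K9me1 peptide; complex incubated with compounds 30 min at room temperature; cefsulodin titration as control.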
BLM helicase inh: Bloom syndrome helicase (human) inhibition; P54132; recombinant BLM DNA unwinding, fluorescence dequenching; Potency, µM (top dose mostly 56.1 µM), usual class: inhibitors; hit rate 0.2% among 350,000; note: nearly all actives have a fitted effect of over 35% in size
Target sequence (P54132 whole entry, looked up): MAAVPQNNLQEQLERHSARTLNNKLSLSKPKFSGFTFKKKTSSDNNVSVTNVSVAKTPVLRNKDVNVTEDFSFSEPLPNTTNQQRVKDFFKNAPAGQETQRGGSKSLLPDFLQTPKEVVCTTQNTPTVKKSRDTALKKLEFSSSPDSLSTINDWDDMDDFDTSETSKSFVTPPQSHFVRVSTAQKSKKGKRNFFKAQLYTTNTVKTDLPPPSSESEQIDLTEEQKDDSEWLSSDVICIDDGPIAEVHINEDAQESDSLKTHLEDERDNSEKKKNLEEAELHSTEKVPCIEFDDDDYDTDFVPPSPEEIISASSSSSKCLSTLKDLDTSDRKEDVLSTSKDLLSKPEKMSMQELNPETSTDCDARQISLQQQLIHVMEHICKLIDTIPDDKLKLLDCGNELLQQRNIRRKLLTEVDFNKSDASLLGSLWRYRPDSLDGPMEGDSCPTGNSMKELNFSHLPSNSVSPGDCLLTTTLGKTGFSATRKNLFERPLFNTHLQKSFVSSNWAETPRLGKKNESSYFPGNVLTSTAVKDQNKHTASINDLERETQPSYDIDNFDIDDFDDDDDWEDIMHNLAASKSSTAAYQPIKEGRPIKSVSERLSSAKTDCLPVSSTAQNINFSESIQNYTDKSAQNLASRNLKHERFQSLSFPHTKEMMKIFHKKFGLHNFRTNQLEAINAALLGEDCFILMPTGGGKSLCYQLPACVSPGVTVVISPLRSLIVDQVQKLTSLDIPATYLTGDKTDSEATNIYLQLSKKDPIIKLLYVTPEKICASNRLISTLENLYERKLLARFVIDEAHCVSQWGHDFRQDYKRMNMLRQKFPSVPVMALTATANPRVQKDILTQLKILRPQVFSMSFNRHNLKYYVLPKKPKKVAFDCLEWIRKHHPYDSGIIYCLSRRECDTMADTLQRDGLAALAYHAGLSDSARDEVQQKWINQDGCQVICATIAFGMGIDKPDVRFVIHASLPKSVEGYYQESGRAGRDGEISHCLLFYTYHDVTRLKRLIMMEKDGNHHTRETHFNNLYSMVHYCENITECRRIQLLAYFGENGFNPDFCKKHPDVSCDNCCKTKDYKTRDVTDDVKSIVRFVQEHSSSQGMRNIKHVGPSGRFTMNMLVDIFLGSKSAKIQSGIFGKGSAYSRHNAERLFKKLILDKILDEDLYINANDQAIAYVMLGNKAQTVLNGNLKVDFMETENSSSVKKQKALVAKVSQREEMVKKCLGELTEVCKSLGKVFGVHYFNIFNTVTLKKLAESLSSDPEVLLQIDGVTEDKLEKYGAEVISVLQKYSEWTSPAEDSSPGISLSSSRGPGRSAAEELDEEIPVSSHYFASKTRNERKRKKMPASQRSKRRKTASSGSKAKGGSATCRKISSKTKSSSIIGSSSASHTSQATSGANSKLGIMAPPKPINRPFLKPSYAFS
KDM4E inh: JMJD2E (human) inhibition | B2RXH2 | JMJD2E catalytic domain, FDH-coupled NADH fluorescence (FDH is formaldehyde dehydrogenase) | Potency, µM (highest dose often 57.1 µM), hits mostly inhibitors | hit rate 1.6% among 230,000; active = well fitted inhibition curve with a large enough effect, not every such curve was filed as active; inconclusive = small, poorly fitted or top-dose-only effect, or another doubt; inactive = no such curve, though single readings can be large or run the other way; note: nearly all actives have a fitted effect of over 50% in size
APEX1 inh: inhibitors of human APE1 endonuclease. P27695. recombinant APE1, TAMRA/BHQ-2 abasic DNA cleavage fluorescence. Potency, µM (series often up to 65.8 µM), actives largely listed as inhibitors. hit rate 0.35% among 350,000. AID 2517; note: nearly all actives have a fitted effect of over 55% in size
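Step 1: APE1 (0.75 nM) with compound, 15 min RT. Step 2: add 50 nM fluorophore/quencher THF duplex. Step 3: three fluorescence reads 60 s apart (525/598 nm); read 3 minus read 1 = reaction progress.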
RECQ1 inh: inhibitors of human RECQ1 DNA helicase | Potency, µM (series often up to 57.3 µM), actives largely listed as inhibitors | hit rate 0.54% among 240,000 | RECQ1 DNA unwinding, red fluorescence kinetic read | AID 2549 | P46063; note: nearly all actives have a fitted effect of over 30% in size
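50 nM RECQ1T1 preincubated 15 min with compound in Tris pH 8.0 buffer with MgCl2, DTT, Tween-20 and 2.5 ug/ml poly(dI-dC); started with 200 nM TAMRA/BHQ-2 forked duplex and 2 mM ATP. Unwinding read as fluorescence (525/598 nm), two reads 2 h apart.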
Numbers stand for hits; n = inactive; u = inconclusive; x = not tested or not shown; ! = a repeat was not active; [ ] = another dose, or the depositor's remark. Unless noted, calls come from the whole dose curve; as a rule, active = well fitted curve in the direction sought with a large enough effect; inconclusive = small, poorly fitted or top-dose-only effect, or another doubt; inactive = no such curve, though single readings can be large; an effect the other way counts as inactive or inconclusive.

SMILES	L3MBTL1 inh	BLM helicase inh	KDM4E inh	APEX1 inh	RECQ1 inh
COCCN=C1OC(=O)N2C(=O)C3=C4C(C[C@H]5C(=O)N(CC(=O)OC)C(=O)[C@H]5[C@H]4[C@@]12Cc1ccccc1)[C@H]1C(=O)N(CC(=O)OC)C(=O)[C@H]1[C@H]3C (some centres undefined)	x	n	n	n	n
O=C1Nc2ccccc2SC1c1ccccc1 (centres undefined)	x	n	x	n	x
Cc1cc(C)cc(N2CC(c3nc4ccccc4n3C)CC2=O)c1 (centres undefined)	n	n	n	n	n
O=C(O)c1ccccn1	14µM	n	x	n	x
Clc1ccccc1-c1nnc2sc(-c3ccco3)nn12	n	n	n	n	n
O=C(N/N=C\c1ccc([N+](=O)[O-])o1)c1cncc(Br)c1	x	n	n	n	n
N[C@@H](C(=O)O)c1ccc(C(=O)O)c(O)c1	x	n	u	u	n
CC(C(=O)N(C)C1CCS(=O)(=O)C1)N1C(=O)/C(=C/c2ccco2)SC1=S (centres undefined)	x	n	x	n	x
O=c1nc(-c2ccccc2)c(-c2ccccc2)n[nH]1	x	n	x	n	x
N#Cc1ccccc1S(=O)(=O)N1CCN(C(=O)c2cc3c(s2)CCC3)CC1	u	x	x	5.3µM	x
COC(=O)c1ccc([C@@H]2Nc3c(cccc3C(F)(F)F)[C@@H]3C=CC[C@@H]32)cc1	x	n	x	x	x
CCOc1ccc(NC(=S)Nc2ccc3nsnc3c2)cc1	n	4µM	n	n	n
N#CC1=C(N)N(c2ccc(F)cc2)C2=C(C1c1ccc(O)cc1)S(=O)(=O)CC2 (centres undefined)	x	n	20µM	u	u
Cc1ccccc1/C=C/c1cc[n+](C)cc1	x	n	25µM	n	n
O=C(O)c1ccc(C2CCCCC2)cn1	18µM	n	u	n	n
O=c1nc2c(O)cccn2c2c1c(=O)[nH]c1ccccc12	n	7.9µM	11µM	n	n
Oc1ccc(-c2csc(Nc3ncccn3)n2)cc1O	n	n	28µM	u	n
CCOC(=O)C1(Cc2cccc(F)c2)CCN(Cc2cnc(C)s2)CC1	n	n	n	n	n
COc1cc(NCc2ccc3nc(N)nc(N)c3c2C)cc(OC)c1OC	x	18µM!	x	u	n
O=C1C(=O)c2ccc(-c3ccccc3)cc2-c2ccccc21	u	8.9µM	n	n	n
O=C1C(=Cc2cccs2)C(=O)c2ccccc21	n	n	n	n	n
NC(=O)C1CCN(CC(O)COc2ccc(-c3ccccc3)cc2)CC1 (centres undefined)	n	n	x	n	x
O=C(Cn1ccc([N+](=O)[O-])n1)NCc1nc2ccccc2[nH]1	x	n	n	n	n
S=c1[nH]nc(-c2ccccn2)n1/N=C/c1ccc(Br)s1	28µM	n	n	n	n
CCN(CC)CCCN1C=C2C(=O)C(C)(OC(=O)CCC(=O)OC)C(=O)C=C2C=C1C1CC1 (centres undefined)	x	n[12.4 µM]	u	n[12.4 µM]	n[11.5 µM]
SMILES	L3MBTL1 inh	BLM helicase inh	KDM4E inh	APEX1 inh	RECQ1 inh
CN(C)c1ccc(N=Nc2ccccc2C(=O)OCC(=O)Nc2ccccc2C(F)(F)F)cc1	25µM	n	n	n	n
Cn1c(-c2ccc(Br)cc2)cnc1NCc1cccnc1	n	n	u	n	n
C=CCn1c(C)cc(C(=O)CSc2nnc(-c3cccc(S(=O)(=O)N(CC)CC)c3)o2)c1C	x	n	n	n	n
COc1ccc(CCn2c(N)c(C(=O)NCc3ccco3)c3nc4ccccc4nc32)cc1	n	n	u	n	n
Clc1cc(Cl)c(Cl)cc1Cl	n	x	x	n	n
Cc1ccccc1-c1nnc(C2CCN(S(=O)(=O)c3ccc(Cl)cc3)CC2)o1	x	n	x	x	x
Cc1ccc(NC2Sc3ccccc3NC2=O)cc1 (centres undefined)	n	n	22µM	n	n
CCCCCc1cc(=O)oc2c(C(CCN3CCCC3)c3cc(OC)c(OC)c(OC)c3)c(OC)cc(OC)c12 (centres undefined)	x	n	22µM	n	n
CC(C)CCC(CCN1CCOCC1)c1ccc2c(c1)OCO2 (centres undefined)	n	n	u	n	n
CC(=O)NC(c1ccco1)c1ccc2cccnc2c1O (centres undefined)	u	n	25µM	n	n
CC(=O)Nc1ccc(S(=O)(=O)NNC(=O)c2ccc(C)cc2)cc1	x	n	n	n	n
O=C(N/N=C/c1ccc([N+](=O)[O-])s1)c1cccc(Br)c1	n	n	n	22µM	n
COC(=O)c1cccc(NC(N)=S)c1	n	n	n	n	n
COc1ccccc1CCc1nnc(CCC(=O)NCCCOc2cccnc2)o1	n	n	n	n	n
Cc1nc(-c2coc3c(CN(C)C)c(O)ccc3c2=O)cs1	x	n	28µM	n	n
Cc1cccc(N=C2NC(=O)S/C2=C\c2ccco2)c1	u	n	n	u	n
Cc1cc(Cl)c(OCCn2ccnc2)c(Br)c1	n	n	x	n	x
O/N=C/c1cc(Br)cs1	n	n	n	n	n
O=C(O)c1ccc(NC2=C/C(=N/S(=O)(=O)c3ccccc3)c3ccccc3C2=O)cc1	x	14µM	n	u	n
S=c1[nH]nc(-c2ccc(Cl)cc2)n1/N=C/C=C/c1ccco1	28µM	u	u	u	u
CC(C)(C)OC(=O)C[C@@H]1C/C=C\C[C@@H](CC(=O)N(CCO)Cc2ccccc2)C(=O)N[C@H](C(C)(C)C)COC1=O	n	x	x	12µM	x
Cc1nc2ccccc2c(=O)n1/N=C/c1ccccc1O	n	n	25µM	n	n
Oc1ccc(CNc2ccccc2)c2cccnc12	u	n	8.9µM	n	n
CN(C)c1ccc(P(=O)(OCc2ccccc2)C(O)c2ccncc2)cc1 (centres undefined)	n	n	20µM	n	n
CC(CC1C(C#N)=C(N)SC(N)=C1C#N)c1ccccc1 (centres undefined)	n	n	22µM	n	n
SMILES	L3MBTL1 inh	BLM helicase inh	KDM4E inh	APEX1 inh	RECQ1 inh
COc1ccc(N=CC2=C(O)CC(c3ccccc3)CC2=O)c(OC)c1 (centres undefined)	n	n	u	n	n
CCOC(=O)C[N+](C)(C)CCOC1CC2CCC1(C)C2(C)C (centres undefined)	n	n	18µM	n	n
NS(=O)(=O)c1ccc(N/N=C2/CCCCC2C2CCCCC2)c([N+](=O)[O-])c1 (centres undefined)	u	n	n	n	2µM
N[C@]1(C(=O)O)CCc2cc(P(=O)(O)O)ccc21	x	n	40µM	n	n
Cc1ccc(/C=C2\SC(=S)N(CCCC(=O)Nc3nccs3)C2=O)cc1	n	n	n	n	n
O=C(N/N=C/c1c(O)ccc2ccccc12)c1ccc[n+](CCO)c1	35µM	n	32µM	n	n
Cc1ccc(C)c(S(=O)(=O)N2CCN(C(=O)CCc3c[nH]c4ccccc34)CC2)c1	n	x	x	n	x
COc1cccc(/C=N/NC(=O)c2ccc(-c3ccccc3)cc2)c1O	x	n	u	n	n
Nc1nc(=S)c2ncn(C3OC(CO)C(O)C3O)c2[nH]1 (centres undefined)	25µM	u	u	25µM	u
O=C(OC1CCCCC1)c1ccc2c(c1)C1C=CCC1C(C(=O)O)N2 (centres undefined)	3.2µM	16µM	n	u	7.9µM
CC(C)CCC(C(=O)O)C(C)CC(=O)NNC(=O)c1ccco1 (centres undefined)	28µM!	n	n	n	n
O=C(N/N=C/c1ccc(O)c2ncccc12)c1cccc(Br)c1	7.9µM	n	n	n	n
